Reference: PubChem BioAssay (NCI)
This is part of a sample that, as a whole, favours compounds with a hit. Of some 83,000 tested, about 20% had one in any assay.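 Method: cells in 96-well plates; compound added at one concentration; 48 h incubation; percent growth measured; values under 10 scored active.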 The source made the active and inactive calls.

These compounds were tested on A498 renal (assay: NCI-60 one-dose screen, 48 h (100 = growth as untreated, 0 = no growth, -100 = all killed)). Details: 10 µM unless noted.
Protocol: Growth inhibition of the A498 human tumor cell line is measured as a screen for anti-cancer activity. Cells are grown in 96 well plates and exposed to the test compound for 48 hours. Compounds are tested at a single concentration, which is 10^-5 M for most compounds. The reported endpoint is percent growth (GI% or GIPRCNT), where numbers from 0 - 100% represent growth inhibition, and numbers from -100% - 0 represent cell death. For example, a value of 40 represents 60% growth inhibition. A value of 0 means no net growth occurred over the course of the experiment. A value of -40 indicates 40% of cells at the beginning of the experiment died by the end of the experiment. A value of -100 means all cells are dead at the end of the experiment.
NCI-60 Human Tumor Cell Lines Screen was performed using the standard one-dose NCI protocol, which is described in more detail at https://dtp.cancer.gov/discovery_development/nci-60/default.htm.
Compounds with GIPRCNT values below 10 were considered active. Activity score was based on GIPRCNT using the following formula: […]
Score is 0 for GIPRCNT values of 100 or above, 50 for GIPRCNT values of 0, and 100 for GIPRCNT values of -100.

Compound	growth
CCc1cc(OC(=O)N2CCN(CCC(C)(COC(C)(C)C)COC(C)(C)C)CC2)ccc1Nc1cc(-c2ccc(-n3cccn3)cc2)[nH]n1	81.2% (inactive)
CN1CCN(Cc2ccc(/C=N/Nc3ccnc4cc(Cl)ccc34)cc2)CC1	111% (inactive)
CCCN1C=C/C(=C\C(=O)n2ccc3ccccc32)c2ccccc21	92.9% (inactive)
NC1CC2(CCN(c3cnc(C(=O)Nc4cc(F)cc5cccnc45)cn3)CC2)C1	74.3% (inactive)
COc1ccc2c(c1)c(-c1nnc(N)nc1-c1c[nH]c3ccc(F)cc13)cn2C	27.5% (inactive)
CCN(CC)CCOc1ccc(C(=C(c2ccccc2)C2CCCC2)c2ccc(OCCN(CC)CC)cc2)cc1	96.5% (inactive)
Cc1ccc(/C=N/Nc2nc(Nc3ccccc3)nc(Nc3ccc(S(N)(=O)=O)cc3)n2)cc1	54.7% (inactive)
CC(O)c1cccc(/C(N)=N/C(N)=N/c2nc3ccccc3s2)c1 (stereo not given)	90.7% (inactive)
COc1cc(C(C)=C(c2ccc(OCCN(C)C)cc2)c2ccc(OCCN(C)C)cc2)ccc1F	108% (inactive)
CCCCCCNC(=O)Oc1ccc(/C(=C(/C)c2ccc(OC)cc2)c2ccc(OCCN3CCCCCC3)cc2)cc1	64.2% (inactive)
N#CC1=C2NCCCNc3oc(nc3C#N)Cc3ccccc3CC(=N1)O2	95.5% (inactive)
CC(=O)Nc1nc(C)c(-c2csc(Nc3ccccc3)n2)s1	16% (inactive)
CCOC(=O)c1ccc(NC2=C(Cl)C(=O)c3nc(C)ccc3C2=O)cc1	68.3% (inactive)
CNC(=O)c1cc(-c2ccc(NC(=S)Nc3cccc(C(F)(F)F)c3)cc2)nc2cccnc12	88.8% (inactive)
CCOC(=O)c1cccc(NC2=C(Cl)C(=O)C(C)=C(C)C2=O)c1	89.1% (inactive)
CN(C)c1ccc(-c2cc(-c3c[nH]c4ccccc34)nc(N)c2C#N)cc1	-0.675% (active)
C[C@@H]1OCC2(CCN(c3cnc(C(=O)Nc4cc(F)cc5cccnc45)cn3)CC2)[C@@H]1N	71.9% (inactive)
NC1=NC2(CCCC2)N(c2ccc(S(=O)(=O)Nc3nccs3)cc2)C(N)=N1	120% (inactive)
COc1cc(C(=O)c2cc(C(C)=O)c3cccc(C)n23)cc(OC)c1OC	21.9% (inactive)
O=C(CSc1nnc(-c2ccc(Cl)cc2)n1-c1ccccc1)Nc1ccc(Cl)cc1	41.4% (inactive)

Compound	growth
COc1ccc(-c2cc(-c3ccc(N4CCOCC4)cc3)n3c(n2)nc2ccccc23)cc1OC	63% (inactive)
Cc1[nH]c(C(=O)Nc2ccccc2OCc2cccc(C(=O)NC3CCNC3)c2)c(Cl)c1Cl (stereo not given)	79.7% (inactive)
O=C(CCCCCCNC(=O)C(O)(O)C(F)(F)F)Nc1ccc(Cl)cc1	9% (active)
CN1CCN(c2ccc(Nc3nc(NCCNS(=O)(=O)c4ccc(Cl)cc4)c4sccc4n3)cc2)CC1	94.2% (inactive)
O=S(=O)(NCCCNc1nccc(-c2[nH]c(-c3ccccc3)nc2-c2ccc(F)c(O)c2)n1)c1cccc2ccccc12	73.1% (inactive)
NS(=O)(=O)c1ccc(CCn2c(-c3ccc(C(=O)O)cc3)nc(-c3ccccc3)c2-c2ccccc2)cc1	102% (inactive)
CCCCOc1ccc(S(=O)(=O)N2CCN(c3nc(C)cc(N4CCOCC4)n3)CC2)cc1	37.1% (inactive)
O=S(=O)(NCCCNc1nccc(-c2[nH]c(-c3ccccc3)nc2-c2ccc(F)c(O)c2)n1)c1ccccc1	114% (inactive)
Cc1cc(NS(=O)(=O)c2ccc(NC(=O)CSc3nc4ccccc4c(=O)n3-c3ccccc3)cc2)no1	99.6% (inactive)
CC(=O)C1=C(C)NC(NNc2ccccc2)=NC1c1ccc([N+](=O)[O-])cc1 (stereo not given)	91.9% (inactive)
NCCNC(=O)c1cccc(COc2ccccc2NC(=O)c2cc(Cl)c(Cl)[nH]2)c1	81.5% (inactive)
CN1CCN(Cc2ccc(NC(=O)c3cncc(C#Cc4cnc5ccc(N)nn45)c3)cc2C(F)(F)F)CC1	67% (inactive)
CCOc1cccc(/C(N)=N/C(N)=N/c2nc3ccccc3s2)c1	115% (inactive)
O=C(CSc1nnc(-c2cccs2)n1-c1ccccc1)Nc1ccccc1	84.9% (inactive)
CCCc1[nH]c(-c2cc(N)ccc2Cl)c2c1C(=O)CCCC2	108% (inactive)
C[C@H](Nc1ncnc2ccc(-c3cnc(Cl)c(NS(C)(=O)=O)c3)cc12)c1ccccc1	-23.8% (active)
Cc1ccc2c(n1)C(=O)C(Cl)=C(Nc1cccc(C)c1C)C2=O	64% (inactive)
O=C(CSc1nnc(-c2cccs2)n1-c1ccccc1)Nc1ccccc1F	79.9% (inactive)
CN1CCN(c2ccc(Nc3nc(NCCCNS(=O)(=O)c4ccc(C(F)(F)F)cc4)c4sccc4n3)cc2)CC1	-87% (active)
O=[N+]([O-])c1ccc(NC(=S)NNC(=S)Nc2ccc(F)cc2)cc1	81.4% (inactive)
